Assay results reported in article PMC7862700, “An all-to-all approach to the identification of sequence-specific readers for epigenetic DNA modifications on cytosine”.

Assays:
Experiment in all cases: DAPPL (digital affinity profiling via proximity ligation, sequencing); 10 mM Tris-HCl pH 7.5, 50 mM NaCl, 1 mM DTT, 4% glycerol, room temperature, 30 min; GST-TFs on glutathione beads, 16-mer random dsDNA library, 0.1% formaldehyde crosslink after washing; high values mean tight binding
[1] = target: T1, FEV (Homo sapiens, UniProt Q99581 1-238); conditions: protein: recombinant; tags: N-terminal GST; dsDNA, one strand shown
T1 sequence: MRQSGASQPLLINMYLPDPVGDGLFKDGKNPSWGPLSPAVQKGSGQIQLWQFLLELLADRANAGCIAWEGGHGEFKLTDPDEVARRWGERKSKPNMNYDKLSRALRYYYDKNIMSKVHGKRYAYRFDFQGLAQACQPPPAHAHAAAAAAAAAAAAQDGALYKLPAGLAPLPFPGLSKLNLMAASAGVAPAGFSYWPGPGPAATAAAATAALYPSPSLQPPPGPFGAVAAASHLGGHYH
In short: (§1)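 Beads coated with glutathione captured GST-fused human transcription factors that had been expressed in yeast, and the factors were then given DNA barcodes and pooled with a tag-only sample. The pools were incubated with 200 nmole of a random double-stranded 16-mer DNA library in Tris/NaCl/DTT/glycerol buffer for 30 min at room temperature, washed, crosslinked with 0.1% formaldehyde and proximity-ligated with BsaI/T4 ligase at 37 °C for 1 h. PCR amplification and Illumina NextSeq500 sequencing came last. Binding signal is each hexamer's read frequency for a factor divided by its frequency for the tag-only sample.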

[2] = target: ETV5 (Homo sapiens, UniProt P41161 1-510); conditions: protein: recombinant; tags: N-terminal GST; dsDNA, one strand shown
Chain of ETV5 (P41161 whole entry): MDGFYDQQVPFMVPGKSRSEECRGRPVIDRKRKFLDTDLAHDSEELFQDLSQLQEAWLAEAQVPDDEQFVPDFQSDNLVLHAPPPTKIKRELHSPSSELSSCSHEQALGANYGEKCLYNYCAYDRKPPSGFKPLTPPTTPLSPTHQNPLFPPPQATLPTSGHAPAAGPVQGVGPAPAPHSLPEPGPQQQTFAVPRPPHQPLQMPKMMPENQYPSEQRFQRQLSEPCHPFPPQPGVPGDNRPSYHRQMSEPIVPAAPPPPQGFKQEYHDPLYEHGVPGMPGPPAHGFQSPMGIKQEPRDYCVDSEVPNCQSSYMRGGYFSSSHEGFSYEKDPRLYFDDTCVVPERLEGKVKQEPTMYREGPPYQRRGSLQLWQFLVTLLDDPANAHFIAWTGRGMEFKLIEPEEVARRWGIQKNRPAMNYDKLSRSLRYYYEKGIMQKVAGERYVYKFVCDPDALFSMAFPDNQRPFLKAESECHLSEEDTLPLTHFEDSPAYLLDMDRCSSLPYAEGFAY
In short: as §1

[3] = target: HSF1 (Homo sapiens, UniProt Q00613 1-529); conditions: protein: recombinant; tags: N-terminal GST; chain copies: 3; dsDNA, one strand shown
Chain of HSF1 (Q00613 whole entry): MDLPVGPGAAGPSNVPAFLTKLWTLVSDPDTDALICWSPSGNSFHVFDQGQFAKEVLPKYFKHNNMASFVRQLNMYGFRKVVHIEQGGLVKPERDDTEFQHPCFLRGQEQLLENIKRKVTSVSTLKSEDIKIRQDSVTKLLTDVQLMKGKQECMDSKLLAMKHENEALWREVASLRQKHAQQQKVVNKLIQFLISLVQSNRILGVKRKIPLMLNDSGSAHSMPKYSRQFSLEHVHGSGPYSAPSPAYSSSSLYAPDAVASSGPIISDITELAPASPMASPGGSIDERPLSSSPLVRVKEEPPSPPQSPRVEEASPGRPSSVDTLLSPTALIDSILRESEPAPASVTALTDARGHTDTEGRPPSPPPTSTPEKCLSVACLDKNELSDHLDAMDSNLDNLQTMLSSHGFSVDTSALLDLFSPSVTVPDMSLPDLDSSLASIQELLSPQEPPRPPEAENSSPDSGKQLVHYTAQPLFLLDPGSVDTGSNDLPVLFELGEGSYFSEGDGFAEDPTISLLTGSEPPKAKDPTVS
In short: as §1

[4] = target: T2, SPIC (Homo sapiens, UniProt Q8N5J4 1-248); conditions: protein: recombinant; tags: N-terminal GST; dsDNA, one strand shown
T2 sequence: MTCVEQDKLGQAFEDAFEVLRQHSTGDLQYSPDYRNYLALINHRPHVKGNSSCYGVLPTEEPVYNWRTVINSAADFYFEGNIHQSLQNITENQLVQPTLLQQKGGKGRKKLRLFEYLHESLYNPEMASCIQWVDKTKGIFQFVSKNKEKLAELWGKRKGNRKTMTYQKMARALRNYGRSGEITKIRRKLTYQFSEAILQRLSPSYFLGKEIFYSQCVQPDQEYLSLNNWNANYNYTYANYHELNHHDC
In short: as §1

[5] = target: ELF4 (Homo sapiens, UniProt Q99607 1-663); conditions: protein: recombinant; tags: N-terminal GST; dsDNA, one strand shown
Chain of ELF4 (Q99607 whole entry): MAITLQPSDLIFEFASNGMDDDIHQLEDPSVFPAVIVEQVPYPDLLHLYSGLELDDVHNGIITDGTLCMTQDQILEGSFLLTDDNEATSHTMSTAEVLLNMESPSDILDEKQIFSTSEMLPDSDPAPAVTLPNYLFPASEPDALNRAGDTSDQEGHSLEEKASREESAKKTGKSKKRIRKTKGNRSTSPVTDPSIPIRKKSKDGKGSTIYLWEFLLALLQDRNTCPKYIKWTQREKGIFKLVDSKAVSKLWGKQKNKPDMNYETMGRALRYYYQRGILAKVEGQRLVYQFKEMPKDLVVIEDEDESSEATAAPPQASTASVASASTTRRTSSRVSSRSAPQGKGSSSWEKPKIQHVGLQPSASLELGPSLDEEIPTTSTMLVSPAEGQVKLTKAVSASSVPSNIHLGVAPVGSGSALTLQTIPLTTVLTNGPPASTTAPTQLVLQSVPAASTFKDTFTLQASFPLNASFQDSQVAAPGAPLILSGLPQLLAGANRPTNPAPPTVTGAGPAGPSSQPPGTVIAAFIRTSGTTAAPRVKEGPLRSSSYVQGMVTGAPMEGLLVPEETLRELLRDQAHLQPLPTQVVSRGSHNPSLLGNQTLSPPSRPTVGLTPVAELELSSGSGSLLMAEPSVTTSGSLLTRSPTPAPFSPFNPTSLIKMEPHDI
In short: as §1

[6] = target: T3, ELK4 (Homo sapiens, UniProt P28324-2 1-405); conditions: protein: recombinant; tags: N-terminal GST; dsDNA, one strand shown
T3 sequence: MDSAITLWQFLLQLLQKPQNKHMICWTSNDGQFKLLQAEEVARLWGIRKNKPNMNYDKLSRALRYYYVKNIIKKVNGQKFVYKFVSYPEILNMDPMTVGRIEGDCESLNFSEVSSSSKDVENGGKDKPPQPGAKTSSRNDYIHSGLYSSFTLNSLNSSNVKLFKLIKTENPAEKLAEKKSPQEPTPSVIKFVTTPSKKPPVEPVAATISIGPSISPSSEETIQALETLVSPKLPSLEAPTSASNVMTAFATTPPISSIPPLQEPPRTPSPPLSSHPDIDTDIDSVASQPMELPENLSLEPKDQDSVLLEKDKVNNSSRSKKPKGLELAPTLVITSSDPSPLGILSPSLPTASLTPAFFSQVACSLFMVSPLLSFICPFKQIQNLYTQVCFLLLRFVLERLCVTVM
In short: as §1

[7] = target: T4, ETV2 (Homo sapiens, UniProt O00321 1-342); conditions: protein: recombinant; tags: N-terminal GST; dsDNA, one strand shown
T4 sequence: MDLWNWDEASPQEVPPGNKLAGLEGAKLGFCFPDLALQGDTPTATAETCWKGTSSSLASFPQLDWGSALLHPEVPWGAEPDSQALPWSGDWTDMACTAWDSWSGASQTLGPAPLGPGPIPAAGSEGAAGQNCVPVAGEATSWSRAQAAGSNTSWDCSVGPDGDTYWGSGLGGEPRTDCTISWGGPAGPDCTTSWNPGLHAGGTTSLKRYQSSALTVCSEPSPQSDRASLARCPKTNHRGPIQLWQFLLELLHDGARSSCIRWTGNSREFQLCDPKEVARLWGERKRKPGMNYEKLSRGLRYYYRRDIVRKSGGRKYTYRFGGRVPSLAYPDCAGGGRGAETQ
In short: as §1

[8] = target: T5, ELF3 (Homo sapiens, UniProt P78545 1-371); conditions: protein: recombinant; tags: N-terminal GST; dsDNA, one strand shown
T5 sequence: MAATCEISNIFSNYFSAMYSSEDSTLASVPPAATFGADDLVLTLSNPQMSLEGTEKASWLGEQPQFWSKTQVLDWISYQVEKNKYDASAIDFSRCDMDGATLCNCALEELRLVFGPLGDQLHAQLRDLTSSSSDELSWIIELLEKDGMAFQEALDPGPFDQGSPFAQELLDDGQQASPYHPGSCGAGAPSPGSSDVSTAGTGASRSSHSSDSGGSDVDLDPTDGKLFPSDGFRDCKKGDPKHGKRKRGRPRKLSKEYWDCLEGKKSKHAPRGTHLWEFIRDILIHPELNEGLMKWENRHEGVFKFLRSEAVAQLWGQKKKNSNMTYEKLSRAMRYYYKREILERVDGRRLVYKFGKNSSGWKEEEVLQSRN
In short: as §1

[9] = target: CRX (Homo sapiens, UniProt O43186 1-299); conditions: protein: recombinant; tags: N-terminal GST; dsDNA, one strand shown
Chain of CRX (O43186 whole entry): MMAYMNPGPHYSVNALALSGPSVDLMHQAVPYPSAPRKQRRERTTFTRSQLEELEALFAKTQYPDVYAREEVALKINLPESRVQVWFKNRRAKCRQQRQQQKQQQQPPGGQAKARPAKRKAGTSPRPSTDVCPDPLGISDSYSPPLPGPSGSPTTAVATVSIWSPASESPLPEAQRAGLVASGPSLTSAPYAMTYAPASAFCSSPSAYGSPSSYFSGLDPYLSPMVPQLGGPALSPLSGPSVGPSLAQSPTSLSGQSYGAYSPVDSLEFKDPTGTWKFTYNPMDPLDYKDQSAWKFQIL
In short: as §1

[10] = target: ETV1 (Homo sapiens, UniProt P50549 1-477); conditions: protein: recombinant; tags: N-terminal GST; dsDNA, one strand shown
Chain of ETV1 (P50549 whole entry): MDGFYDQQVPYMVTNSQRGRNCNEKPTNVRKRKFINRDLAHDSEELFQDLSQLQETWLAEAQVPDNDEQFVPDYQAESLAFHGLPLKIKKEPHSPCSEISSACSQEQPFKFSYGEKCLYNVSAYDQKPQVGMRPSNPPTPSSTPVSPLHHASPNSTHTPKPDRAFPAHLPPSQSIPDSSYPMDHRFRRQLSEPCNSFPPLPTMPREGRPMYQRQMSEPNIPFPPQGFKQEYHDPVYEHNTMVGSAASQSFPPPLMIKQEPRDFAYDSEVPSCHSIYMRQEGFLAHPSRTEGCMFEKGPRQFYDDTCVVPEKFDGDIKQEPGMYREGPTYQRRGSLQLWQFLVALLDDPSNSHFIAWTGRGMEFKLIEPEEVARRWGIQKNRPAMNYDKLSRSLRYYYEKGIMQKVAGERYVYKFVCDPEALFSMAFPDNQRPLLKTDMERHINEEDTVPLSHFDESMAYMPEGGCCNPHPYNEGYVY
In short: as §1

[11] = target: T6, ERF (Homo sapiens, UniProt P50548 1-548); conditions: protein: recombinant; tags: N-terminal GST; dsDNA, one strand shown
T6 sequence: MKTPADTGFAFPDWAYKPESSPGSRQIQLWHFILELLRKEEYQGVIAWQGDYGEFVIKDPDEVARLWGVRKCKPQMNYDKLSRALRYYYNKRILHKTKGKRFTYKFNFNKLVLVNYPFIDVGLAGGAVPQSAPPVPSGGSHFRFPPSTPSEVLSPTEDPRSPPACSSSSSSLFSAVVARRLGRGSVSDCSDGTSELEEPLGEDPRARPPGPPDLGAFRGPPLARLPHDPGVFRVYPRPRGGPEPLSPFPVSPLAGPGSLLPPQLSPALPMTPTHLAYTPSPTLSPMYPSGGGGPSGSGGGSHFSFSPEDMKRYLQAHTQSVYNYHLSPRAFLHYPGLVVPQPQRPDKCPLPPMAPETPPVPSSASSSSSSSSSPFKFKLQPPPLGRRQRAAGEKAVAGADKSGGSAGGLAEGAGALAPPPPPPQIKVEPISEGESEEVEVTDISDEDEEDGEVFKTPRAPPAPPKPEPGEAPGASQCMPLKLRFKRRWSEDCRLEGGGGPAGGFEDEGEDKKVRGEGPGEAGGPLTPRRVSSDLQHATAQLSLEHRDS
In short: as §1

[12] = target: T7, ETV3L (Homo sapiens, UniProt Q6ZN32 1-361); conditions: protein: recombinant; tags: N-terminal GST; dsDNA, one strand shown
T7 sequence: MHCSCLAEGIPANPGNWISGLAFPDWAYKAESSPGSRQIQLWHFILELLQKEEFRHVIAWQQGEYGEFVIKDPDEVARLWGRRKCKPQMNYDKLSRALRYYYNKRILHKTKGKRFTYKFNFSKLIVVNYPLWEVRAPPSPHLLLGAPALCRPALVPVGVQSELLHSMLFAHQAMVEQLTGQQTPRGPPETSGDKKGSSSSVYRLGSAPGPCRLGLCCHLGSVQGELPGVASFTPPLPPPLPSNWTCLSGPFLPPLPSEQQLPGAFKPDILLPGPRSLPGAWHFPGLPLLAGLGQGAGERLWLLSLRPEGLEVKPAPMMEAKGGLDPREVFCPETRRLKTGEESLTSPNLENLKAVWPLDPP
In short: as §1

[13] = target: T8, ETS2 (Homo sapiens, UniProt P15036 1-469); conditions: protein: recombinant; tags: N-terminal GST; dsDNA, one strand shown
T8 sequence: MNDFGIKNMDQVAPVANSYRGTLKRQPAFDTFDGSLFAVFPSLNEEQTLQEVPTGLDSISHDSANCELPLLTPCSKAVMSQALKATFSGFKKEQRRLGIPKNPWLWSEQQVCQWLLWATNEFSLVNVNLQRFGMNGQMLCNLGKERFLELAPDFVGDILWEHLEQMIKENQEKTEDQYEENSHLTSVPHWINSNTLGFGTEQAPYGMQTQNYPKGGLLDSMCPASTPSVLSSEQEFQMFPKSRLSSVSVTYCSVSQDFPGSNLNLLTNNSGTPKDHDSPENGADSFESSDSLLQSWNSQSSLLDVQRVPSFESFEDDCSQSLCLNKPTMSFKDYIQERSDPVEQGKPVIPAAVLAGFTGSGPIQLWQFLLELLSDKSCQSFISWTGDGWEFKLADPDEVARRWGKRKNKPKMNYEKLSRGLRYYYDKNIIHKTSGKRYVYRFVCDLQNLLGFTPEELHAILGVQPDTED
In short: as §1

[14] = target: T9, SPDEF (Homo sapiens, UniProt O95238 1-335); conditions: protein: recombinant; tags: N-terminal GST; dsDNA, one strand shown
T9 sequence: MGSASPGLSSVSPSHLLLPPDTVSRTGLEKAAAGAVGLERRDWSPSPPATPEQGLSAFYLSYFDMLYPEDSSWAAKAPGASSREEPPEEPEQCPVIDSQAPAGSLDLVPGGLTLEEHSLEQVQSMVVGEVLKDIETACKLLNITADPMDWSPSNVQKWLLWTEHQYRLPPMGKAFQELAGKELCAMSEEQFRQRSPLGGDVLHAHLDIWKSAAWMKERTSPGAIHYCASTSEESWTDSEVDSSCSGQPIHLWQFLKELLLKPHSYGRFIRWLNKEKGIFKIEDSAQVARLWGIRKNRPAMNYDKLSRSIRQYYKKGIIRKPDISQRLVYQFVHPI
In short: as §1

[15] = target: T10, ETV7 (Homo sapiens, UniProt Q9Y603 1-341); conditions: protein: recombinant; tags: N-terminal GST; dsDNA, one strand shown
T10 sequence: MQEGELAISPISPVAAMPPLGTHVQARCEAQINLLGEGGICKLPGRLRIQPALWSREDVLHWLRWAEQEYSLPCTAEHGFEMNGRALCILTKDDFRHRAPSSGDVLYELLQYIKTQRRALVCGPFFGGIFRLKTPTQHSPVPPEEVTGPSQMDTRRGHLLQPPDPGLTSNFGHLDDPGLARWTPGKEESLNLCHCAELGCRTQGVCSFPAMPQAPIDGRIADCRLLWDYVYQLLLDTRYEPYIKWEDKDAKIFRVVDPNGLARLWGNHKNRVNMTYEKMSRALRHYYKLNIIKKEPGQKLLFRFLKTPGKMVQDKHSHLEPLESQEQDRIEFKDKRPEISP
In short: as §1

[16] = target: T11, ELF5 (Homo sapiens, UniProt Q9UKW6-2 1-255); conditions: protein: recombinant; tags: N-terminal GST; dsDNA, one strand shown
T11 sequence: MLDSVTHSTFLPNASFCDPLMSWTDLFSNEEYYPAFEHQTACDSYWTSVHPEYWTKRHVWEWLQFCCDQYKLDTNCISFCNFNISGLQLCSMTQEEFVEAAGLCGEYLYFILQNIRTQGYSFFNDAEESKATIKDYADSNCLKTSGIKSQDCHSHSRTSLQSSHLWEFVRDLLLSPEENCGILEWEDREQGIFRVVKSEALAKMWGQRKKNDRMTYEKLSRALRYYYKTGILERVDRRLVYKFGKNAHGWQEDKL
In short: as §1

[17] = target: T12, ETV3 (Homo sapiens, UniProt P41162-2 1-143); conditions: protein: recombinant; tags: N-terminal GST; dsDNA, one strand shown
T12 sequence: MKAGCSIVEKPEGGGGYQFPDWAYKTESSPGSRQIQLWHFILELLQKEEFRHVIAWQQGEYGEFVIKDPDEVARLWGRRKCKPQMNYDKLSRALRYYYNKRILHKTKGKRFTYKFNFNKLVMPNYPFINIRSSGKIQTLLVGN
In short: as §1

[18] = target: ETV6 (Homo sapiens, UniProt P41212 1-452); conditions: protein: recombinant; tags: N-terminal GST; dsDNA, one strand shown
Chain of ETV6 (P41212 whole entry): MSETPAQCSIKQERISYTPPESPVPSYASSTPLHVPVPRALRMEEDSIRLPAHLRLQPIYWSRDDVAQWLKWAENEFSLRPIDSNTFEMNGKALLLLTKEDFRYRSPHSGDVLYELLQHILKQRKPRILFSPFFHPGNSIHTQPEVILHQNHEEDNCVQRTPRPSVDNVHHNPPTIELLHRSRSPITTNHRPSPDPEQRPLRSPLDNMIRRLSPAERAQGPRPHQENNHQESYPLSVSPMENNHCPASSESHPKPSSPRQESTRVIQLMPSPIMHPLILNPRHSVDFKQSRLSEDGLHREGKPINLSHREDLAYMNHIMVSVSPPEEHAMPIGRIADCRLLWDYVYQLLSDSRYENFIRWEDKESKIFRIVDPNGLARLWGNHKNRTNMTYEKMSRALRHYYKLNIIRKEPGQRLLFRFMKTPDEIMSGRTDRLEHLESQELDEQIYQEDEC
In short: as §1

CTCACA
binding signal [1]: 1.44 fold enrichment (6-mer frequency, TF over GST control) | binding signal [2]: 1.31 fold enrichment (6-mer frequency, TF over GST control) | binding signal [3]: 1.08 fold enrichment (6-mer frequency, TF over GST control) | binding signal [4]: 1.23 fold enrichment (6-mer frequency, TF over GST control) | binding signal [5]: 1.32 fold enrichment (6-mer frequency, TF over GST control) | binding signal [6]: 1.34 fold enrichment (6-mer frequency, TF over GST control) | binding signal [7]: 1.35 fold enrichment (6-mer frequency, TF over GST control) | binding signal [8]: 1.3 fold enrichment (6-mer frequency, TF over GST control) | binding signal [9]: 1.12 fold enrichment (6-mer frequency, TF over GST control) | binding signal [10]: 1.2 fold enrichment (6-mer frequency, TF over GST control) | binding signal [11]: 1.29 fold enrichment (6-mer frequency, TF over GST control) | binding signal [12]: 1.38 fold enrichment (6-mer frequency, TF over GST control) | binding signal [13]: 1.31 fold enrichment (6-mer frequency, TF over GST control) | binding signal [14]: 1.33 fold enrichment (6-mer frequency, TF over GST control) | binding signal [15]: 1.24 fold enrichment (6-mer frequency, TF over GST control) | binding signal [16]: 1.31 fold enrichment (6-mer frequency, TF over GST control) | binding signal [17]: 1.3 fold enrichment (6-mer frequency, TF over GST control) | binding signal [18]: 1.24 fold enrichment (6-mer frequency, TF over GST control)
